Reference: PubChem BioAssay (Tox21)
Several values for one entry are separate records, joined by “and”; a condition that tells them apart may be missing. Identical values can stand only once. Records with an inconclusive call do not appear. More than one record can exist for a structure, and the calls need not agree. Activity calls are given as the source filed them. Unless noted, the call rests on the fitted dose curve; in most records, active means well fitted curve in the direction sought with a large enough effect in the repeat runs; inconclusive means weak or mixed curves; inactive means no such curve, though single readings can be large; an effect the other way counts as inactive or inconclusive.

Legend:
[1] = target: Acetylcholinesterase (Homo sapiens) (UniProt P22303); test: Acetylcholinesterase (AChE) small molecule antagonists: fluorescence cell-based qHTS assay (AID 1347398; calls by dose curve; further: nearly all actives have a fitted effect of over 50% in size); conditions: SH-SY5Y cells; Potency: AChE activity; series mostly up to 115 µM
Acetylcholinesterase (Homo sapiens), sequence (P22303 whole entry, looked up): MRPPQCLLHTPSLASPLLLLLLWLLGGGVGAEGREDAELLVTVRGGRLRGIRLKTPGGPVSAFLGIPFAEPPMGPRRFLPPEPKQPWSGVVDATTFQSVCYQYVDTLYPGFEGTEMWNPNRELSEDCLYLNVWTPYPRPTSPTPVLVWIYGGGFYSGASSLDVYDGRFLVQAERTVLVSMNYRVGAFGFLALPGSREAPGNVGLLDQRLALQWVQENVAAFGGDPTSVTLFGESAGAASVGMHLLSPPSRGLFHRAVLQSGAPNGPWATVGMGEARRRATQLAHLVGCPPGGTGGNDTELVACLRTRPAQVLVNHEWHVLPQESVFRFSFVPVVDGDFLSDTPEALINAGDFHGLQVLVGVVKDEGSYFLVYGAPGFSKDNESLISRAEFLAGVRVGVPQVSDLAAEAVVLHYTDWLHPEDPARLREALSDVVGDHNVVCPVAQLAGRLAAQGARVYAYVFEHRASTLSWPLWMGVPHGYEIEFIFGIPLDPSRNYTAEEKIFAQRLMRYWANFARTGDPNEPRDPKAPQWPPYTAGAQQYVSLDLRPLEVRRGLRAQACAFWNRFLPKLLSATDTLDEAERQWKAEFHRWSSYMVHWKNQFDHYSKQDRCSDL
Summary of the method: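 Thiocholine generated from acetylthiocholine by SH-SY5Y cell AChE is detected with Thiolite Green (Ex/Em 490/520 nm) after 40 min at room temperature, following 30 min compound pretreatment at 37 C.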

[2] = target: Acetylcholinesterase (Homo sapiens) (UniProt P22303); test: Acetylcholinesterase (AChE) small molecule antagonists: enzyme-based qHTS assay with human liver microsomes (AID 1347399; calls by dose curve; further: nearly all actives have a fitted effect of over 60% in size); conditions: Potency: qHTS inhibition; series mostly up to 115 µM
Summary of the method: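 Recombinant human AChE (50 mU/mL in the enzyme mix) and human liver microsomes (0.25 mg/mL final) were preincubated with compound and NADPH (0.25 mg/mL final) for 30 min at 37 C. Acetylthiocholine/DTNB was then added; thiocholine was read colorimetrically after 10 min at room temperature.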

[3] = target: Cytochrome P450 2C9 (Homo sapiens) (UniProt P11712); test: Cytochrome P450 Family 2 Subfamily C Member 9 (CYP2C9) small molecule antagonists: luciferase reporter qHTS assay (AID 1671198); conditions: P450-Glo CYP2C9 enzyme assay, luciferin luminescence; series mostly up to 115 µM; further: nearly all actives have a fitted effect of over 50% in size; further: potency means the concentration at half of the fitted maximal effect
Cytochrome P450 2C9 (Homo sapiens), sequence (P11712 whole entry, looked up): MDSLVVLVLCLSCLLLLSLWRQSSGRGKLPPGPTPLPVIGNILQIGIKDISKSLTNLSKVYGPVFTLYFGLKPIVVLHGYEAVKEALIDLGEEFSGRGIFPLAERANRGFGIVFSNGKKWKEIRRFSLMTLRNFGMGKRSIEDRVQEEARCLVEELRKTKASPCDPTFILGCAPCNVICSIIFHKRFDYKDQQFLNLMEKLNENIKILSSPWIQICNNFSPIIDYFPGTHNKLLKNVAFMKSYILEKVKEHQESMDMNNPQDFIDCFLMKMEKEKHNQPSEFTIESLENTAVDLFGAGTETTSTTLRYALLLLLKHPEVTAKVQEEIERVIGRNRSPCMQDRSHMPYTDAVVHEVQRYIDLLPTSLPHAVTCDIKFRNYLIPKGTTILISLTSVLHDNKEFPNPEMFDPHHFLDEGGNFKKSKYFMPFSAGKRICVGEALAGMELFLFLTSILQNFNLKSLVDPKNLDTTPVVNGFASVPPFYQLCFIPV
Summary of the method: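 CYP2C9 activity was measured with a P450-Glo proluciferin substrate. Enzyme–substrate mix was held with compound for 10 min at room temperature, then NADPH regeneration solution was added for 1 h at 37C. Luciferin product was read as luminescence.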

[4] = target: Cytochrome P450 1A2 (Homo sapiens) (UniProt P05177); test: Cytochrome P450 Family 1 Subfamily A Member 2 (CYP1A2) small molecule antagonists: luciferase reporter qHTS assay (AID 1671199); conditions: P450-Glo CYP1A2 enzyme, luciferin luminescence, 1 h; series mostly up to 115 µM; further: nearly all actives have a fitted effect of over 50% in size; further: potency means the concentration at half of the fitted maximal effect
Cytochrome P450 1A2 (Homo sapiens), sequence (P05177 whole entry, looked up): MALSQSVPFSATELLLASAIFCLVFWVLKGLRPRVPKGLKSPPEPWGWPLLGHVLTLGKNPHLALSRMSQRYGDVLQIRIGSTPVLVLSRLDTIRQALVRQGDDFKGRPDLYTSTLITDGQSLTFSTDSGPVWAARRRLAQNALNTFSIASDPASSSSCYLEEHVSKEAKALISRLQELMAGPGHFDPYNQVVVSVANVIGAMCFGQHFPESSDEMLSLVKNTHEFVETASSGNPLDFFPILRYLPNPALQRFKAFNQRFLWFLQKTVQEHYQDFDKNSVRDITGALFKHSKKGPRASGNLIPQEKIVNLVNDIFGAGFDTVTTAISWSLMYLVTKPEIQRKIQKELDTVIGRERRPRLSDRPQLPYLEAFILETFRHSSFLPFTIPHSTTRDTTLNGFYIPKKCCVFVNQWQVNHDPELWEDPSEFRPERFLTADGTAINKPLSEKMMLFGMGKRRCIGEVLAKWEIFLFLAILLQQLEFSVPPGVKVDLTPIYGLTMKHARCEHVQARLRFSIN
Summary of the method: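 Signal from luciferin formed by CYP1A2 from a proluciferin substrate is read as luminescence, expressed in relative luminescence units. Compounds sit with enzyme 10 min, NADPH-driven reaction runs 1 h, all at room temperature.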

[5] = target: Voltage-gated inwardly rectifying potassium channel KCNH2 (Homo sapiens) (UniProt Q12809); test: Human Ether-a-go-go-Related Gene (hERG) channel small molecule antagonists: fluorescence cell-based qHTS assay (AID 1671200); conditions: hERG-U2OS cells, FluxOR thallium flux fluorescence; series mostly up to 76.8 µM; further: nearly all actives have a fitted effect of over 50% in size; further: potency means the concentration at half of the fitted maximal effect
Voltage-gated inwardly rectifying potassium channel KCNH2 (Homo sapiens), sequence (Q12809 whole entry, looked up): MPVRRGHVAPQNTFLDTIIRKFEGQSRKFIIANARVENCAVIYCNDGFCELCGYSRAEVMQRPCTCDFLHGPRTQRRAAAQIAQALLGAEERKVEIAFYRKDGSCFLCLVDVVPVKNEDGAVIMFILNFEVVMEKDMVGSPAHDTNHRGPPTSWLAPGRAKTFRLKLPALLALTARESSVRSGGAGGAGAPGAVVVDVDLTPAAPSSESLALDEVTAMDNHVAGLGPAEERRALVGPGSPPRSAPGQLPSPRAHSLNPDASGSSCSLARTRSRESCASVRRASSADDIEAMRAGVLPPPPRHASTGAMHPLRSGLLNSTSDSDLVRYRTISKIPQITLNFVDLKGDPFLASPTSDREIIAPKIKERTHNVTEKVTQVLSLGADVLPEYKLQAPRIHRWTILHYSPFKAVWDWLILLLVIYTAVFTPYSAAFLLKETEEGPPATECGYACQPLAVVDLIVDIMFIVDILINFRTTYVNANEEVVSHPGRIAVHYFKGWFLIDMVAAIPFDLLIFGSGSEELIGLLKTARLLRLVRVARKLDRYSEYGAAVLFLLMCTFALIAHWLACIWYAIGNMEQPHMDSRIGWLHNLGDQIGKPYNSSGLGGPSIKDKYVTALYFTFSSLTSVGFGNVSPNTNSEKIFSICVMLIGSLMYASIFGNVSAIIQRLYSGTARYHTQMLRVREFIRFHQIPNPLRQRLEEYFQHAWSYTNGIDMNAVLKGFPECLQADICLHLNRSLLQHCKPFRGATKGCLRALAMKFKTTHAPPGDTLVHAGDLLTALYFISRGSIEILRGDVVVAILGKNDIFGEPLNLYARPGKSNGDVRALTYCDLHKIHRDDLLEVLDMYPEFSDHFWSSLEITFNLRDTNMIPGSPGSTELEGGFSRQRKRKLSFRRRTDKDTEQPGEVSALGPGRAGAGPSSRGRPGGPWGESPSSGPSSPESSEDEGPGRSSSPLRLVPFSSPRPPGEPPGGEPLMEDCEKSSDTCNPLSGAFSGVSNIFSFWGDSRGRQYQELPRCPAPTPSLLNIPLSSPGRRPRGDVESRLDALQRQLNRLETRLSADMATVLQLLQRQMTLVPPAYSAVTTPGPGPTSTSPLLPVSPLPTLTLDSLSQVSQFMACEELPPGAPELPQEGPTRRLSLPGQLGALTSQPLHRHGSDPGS
Summary of the method: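 Fluorescence at 540 nm emission (480 nm excitation) was recorded kinetically for 2 min at 1-second intervals once the thallium-containing stimulus reached cells previously loaded with FluxOR II dye.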

[6] = target: Cytochrome P450 3A4 (Homo sapiens) (UniProt P08684); test: Cytochrome P450 Family 3 Subfamily A Member 4 (CYP3A4) small molecule antagonists: luciferase reporter qHTS assay (AID 1671201); conditions: P450-Glo CYP3A4 enzyme, luciferin luminescence, 1 h; series mostly up to 115 µM; further: nearly all actives have a fitted effect of over 50% in size; further: potency means the concentration at half of the fitted maximal effect
Cytochrome P450 3A4 (Homo sapiens), sequence (P08684 whole entry, looked up): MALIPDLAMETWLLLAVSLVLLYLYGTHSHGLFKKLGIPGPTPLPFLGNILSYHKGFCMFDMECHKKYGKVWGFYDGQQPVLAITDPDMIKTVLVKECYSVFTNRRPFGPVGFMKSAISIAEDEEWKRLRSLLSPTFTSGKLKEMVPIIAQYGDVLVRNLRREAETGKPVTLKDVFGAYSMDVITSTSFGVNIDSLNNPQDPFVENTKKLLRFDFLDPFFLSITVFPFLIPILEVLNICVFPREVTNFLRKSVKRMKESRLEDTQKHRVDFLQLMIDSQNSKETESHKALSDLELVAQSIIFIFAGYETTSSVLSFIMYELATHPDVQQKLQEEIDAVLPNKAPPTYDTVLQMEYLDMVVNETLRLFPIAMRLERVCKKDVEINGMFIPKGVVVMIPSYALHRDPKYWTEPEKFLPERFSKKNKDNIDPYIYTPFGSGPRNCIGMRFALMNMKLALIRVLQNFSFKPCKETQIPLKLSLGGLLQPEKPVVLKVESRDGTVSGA
Summary of the method: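 qHTS, 1536-well. CYP3A4 + proluciferin substrate, cpd 10 min RT → NADPH regen 1 h RT → detection reagent 20 min → luminescence (RLU). Ketoconazole positive control.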

[7] = target: Cytochrome P450 2D6 (Homo sapiens) (UniProt P10635); test: Cytochrome P450 Family 2 Subfamily D Member 6 (CYP2D6) small molecule antagonists: luciferase reporter qHTS assay (AID 1671196); conditions: P450-Glo CYP2D6 enzyme assay, luciferin luminescence, 1 h; series mostly up to 115 µM; further: nearly all actives have a fitted effect of over 50% in size; further: potency means the concentration at half of the fitted maximal effect
Cytochrome P450 2D6 (Homo sapiens), sequence (P10635 whole entry, looked up): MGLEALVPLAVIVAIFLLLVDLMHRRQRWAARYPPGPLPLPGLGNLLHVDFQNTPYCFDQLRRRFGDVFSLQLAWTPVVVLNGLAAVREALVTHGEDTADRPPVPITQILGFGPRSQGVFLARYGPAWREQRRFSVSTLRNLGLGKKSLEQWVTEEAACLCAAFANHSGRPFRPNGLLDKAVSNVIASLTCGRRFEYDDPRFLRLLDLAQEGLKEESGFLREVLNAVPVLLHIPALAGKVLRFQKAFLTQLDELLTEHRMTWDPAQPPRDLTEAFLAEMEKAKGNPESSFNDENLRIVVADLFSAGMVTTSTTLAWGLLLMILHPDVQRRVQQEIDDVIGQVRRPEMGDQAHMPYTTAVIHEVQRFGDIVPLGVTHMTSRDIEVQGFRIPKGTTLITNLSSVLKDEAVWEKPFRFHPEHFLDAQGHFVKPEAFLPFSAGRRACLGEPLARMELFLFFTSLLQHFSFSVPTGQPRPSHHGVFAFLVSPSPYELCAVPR
Summary of the method: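 Inhibition of CYP2D6 was gauged by loss of luminescence, since light produced tracks the luciferin generated from a proluciferin substrate. A 10 min room-temperature preincubation preceded 1 h NADPH-supported turnover.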

[8] = target: Cytochrome P450 2C19 (Homo sapiens) (UniProt P33261); test: Cytochrome P450 Family 2 Subfamily C Member 19 (CYP2C19) small molecule antagonists: luciferase reporter qHTS assay (AID 1671197); conditions: P450-Glo CYP2C19 enzyme, luciferin luminescence, 1 h; series mostly up to 115 µM; further: nearly all actives have a fitted effect of over 65% in size; further: potency means the concentration at half of the fitted maximal effect
Cytochrome P450 2C19 (Homo sapiens), sequence (P33261 whole entry, looked up): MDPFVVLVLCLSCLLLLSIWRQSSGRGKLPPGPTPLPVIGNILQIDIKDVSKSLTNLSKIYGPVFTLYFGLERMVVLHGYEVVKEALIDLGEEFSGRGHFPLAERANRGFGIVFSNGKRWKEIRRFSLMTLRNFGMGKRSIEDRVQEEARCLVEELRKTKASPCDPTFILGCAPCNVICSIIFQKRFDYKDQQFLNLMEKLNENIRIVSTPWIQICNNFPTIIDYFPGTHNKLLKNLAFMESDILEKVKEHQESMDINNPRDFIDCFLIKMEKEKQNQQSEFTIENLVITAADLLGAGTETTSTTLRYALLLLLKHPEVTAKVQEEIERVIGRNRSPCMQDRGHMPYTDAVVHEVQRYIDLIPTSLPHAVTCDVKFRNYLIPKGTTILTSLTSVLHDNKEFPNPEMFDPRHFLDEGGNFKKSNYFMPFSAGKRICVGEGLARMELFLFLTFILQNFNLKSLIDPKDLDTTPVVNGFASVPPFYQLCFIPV
Summary of the method: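 P450-Glo CYP2C19 screening system; proluciferin substrate; DMSO compound stocks; 10 min RT preincubation; NADPH regeneration, 1 h at 37C; luciferin detection reagent, 20 min RT; luminescence as RLU.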

## Oc1ccc(I)cc1
[1]
  Potency: inactive
[2]
  Potency: inactive
[3]
  Potency: 71 µM (active)
[4]
  Potency: 39.9 µM (active)
[5]
  Potency: inactive
[6]
  Potency: inactive

## COC[C@H](C)N(C(=O)CCl)c1c(C)csc1C
[1]
  Potency: inactive
[2]
  Potency: inactive
[3]
  Potency: inactive
[4]
  Potency: inactive
[5]
  Potency: inactive

## O=c1[nH]c2ccccc2n1C1CCN(CCCC(c2ccc(F)cc2)c2ccc(F)cc2)CC1
[1]
  Potency: inactive
[2]
  Potency: inactive
[4]
  Potency: inactive
[6]
  Potency: inactive

## C=CCC1=C(C)C(OC(=O)C2C(C=C(C)C)C2(C)C)CC1=O (configuration not stated)
[2]
  Potency: inactive
[7]
  Potency: 30 µM (active)
[8]
  Potency: 1.69 µM (active)
[3]
  Potency: 6.71 µM (active)
[4]
  Potency: 25.9 µM (active)
[5]
  Potency: 29.2 µM (active)

## COc1cc(N)c(Cl)cc1C(=O)NC1CN2CCC1CC2 (configuration not stated)
[7]
  Potency: 13.8 µM (active)
[3]
  Potency: inactive
[4]
  Potency: inactive
[6]
  Potency: inactive

## C[C@@H]1CC[C@@]2(OC1)O[C@H]1[C@@H](O)[C@H]3[C@@H]4CC[C@H]5C[C@@H](O[C@@H]6O[C@H](CO)[C@H](O[C@@H]7O[C@H](CO)[C@@H](O)[C@H](O[C@@H]8OC[C@@H](O)[C@H](O)[C@H]8O)[C@H]7O[C@@H]7O[C@H](CO)[C@@H](O)[C@H](O[C@@H]8O[C@H](CO)[C@@H](O)[C@H](O)[C@H]8O)[C@H]7O)[C@H](O)[C@H]6O)[C@H](O)C[C@]5(C)[C@H]4CC[C@]3(C)[C@H]1[C@@H]2C
[2]
  Potency: inactive
[7]
  Potency: inactive
[8]
  Potency: inactive
[3]
  Potency: inactive
[4]
  Potency: inactive
[5]
  Potency: 11.6 µM (active)

## c1ccc(OCC2CO2)cc1 (configuration not stated)
[5]
  Potency: inactive

## CC(C)(C)C(O)/C(=C\c1ccc(Cl)cc1Cl)n1cncn1 (configuration not stated)
[2]
  Potency: inactive
[7]
  Potency: 34.2 µM (active)
[8]
  Potency: 0.0342 µM (active)
[3]
  Potency: 4.83 µM (active)
[4]
  Potency: 38.4 µM (active)
[6]
  Potency: 0.272 µM (active)

## CCSC(C)CC1CC(=O)C(/C(CC)=N/OC/C=C/Cl)=C(O)C1 (configuration not stated)
[2]
  Potency: inactive
[8]
  Potency: 9.77 µM (active)
[3]
  Potency: 13.8 µM (active)
[5]
  Potency: inactive
[6]
  Potency: 8.71 µM (active)

## COc1cccc(C(=O)CCN[C@@H](C)[C@H](O)c2ccccc2)c1
[7]
  Potency: 1.38 µM (active)
[8]
  Potency: 21.9 µM (active)
[3]
  Potency: 27.5 µM (active)
[4]
  Potency: 24.5 µM (active)
[5]
  Potency: inactive

## FC(F)(F)c1cccc(C2=CCN(CCc3ccc4ccccc4c3)CC2)c1
[7]
  Potency: 0.195 µM (active)
[8]
  Potency: inactive
[3]
  Potency: inactive
[5]
  Potency: 1.69 µM (active)
[6]
  Potency: inactive

## CCCN(CCC)c1c([N+](=O)[O-])cc(S(N)(=O)=O)cc1[N+](=O)[O-]
[2]
  Potency: inactive
[7]
  Potency: 62.7 µM (active)
[8]
  Potency: 37.9 µM (active)
[3]
  Potency: 5.12 µM (active)
[4]
  Potency: 51.2 µM (active)
[6]
  Potency: 21.3 µM (active)

## CCCCCCCCCCCCCCCC[N+](C)(C)C
[7]
  Potency: 862 nM (active) and 1.42 µM (active) and 1.38 µM (active)
[8]
  Potency: 79.6 µM (active) and inactive
[3]
  Potency: inactive
[4]
  Potency: inactive and 79.6 µM (active)
[5]
  Potency: 16.8 µM (active) and 21.9 µM (active) and 16.9 µM (active)
[6]
  Potency: inactive

## COc1ccc([N+](=O)[O-])cc1O
[2]
  Potency: inactive
[5]
  Potency: inactive
[6]
  Potency: inactive

## O=CC(Br)(Br)Br
[2]
  Potency: inactive
[7]
  Potency: inactive
[3]
  Potency: 14.1 µM (active)
[4]
  Potency: 28.2 µM (active)
[5]
  Potency: inactive
[6]
  Potency: inactive

## CC[C@H]1C[C@@H]2C[C@H]3c4[nH]c5ccc(OC)cc5c4CCN(C2)[C@@H]13
[2]
  Potency: inactive
[7]
  Potency: 0.698 µM (active)
[4]
  Potency: 44.1 µM (active)

## CCOCCOC(C)=O
[2]
  Potency: inactive
[7]
  Potency: 71 µM (active)
[8]
  Potency: 79.6 µM (active)
[4]
  Potency: 43.5 µM (active)
[5]
  Potency: inactive
[6]
  Potency: inactive

## c1ccc2c(c1)[nH]c1cnccc12
[2]
  Potency: inactive
[7]
  Potency: 7.11 µM (active)
[8]
  Potency: 31.8 µM (active)
[3]
  Potency: 31.8 µM (active)
[4]
  Potency: 7.98 µM (active)
[5]
  Potency: inactive
[6]
  Potency: 31.8 µM (active)

## CC(=O)/C=C/c1ccc2c(c1)OCO2
[2]
  Potency: inactive
[7]
  Potency: 25.3 µM (active)
[8]
  Potency: 14.2 µM (active)
[3]
  Potency: 8.01 µM (active)
[4]
  Potency: 0.226 µM (active)
[5]
  Potency: inactive
[6]
  Potency: 2.53 µM (active)
